# From PubChem BioAssay (NCI)
# About 83,000 compounds went through this panel and 20% of them were active in at least one assay; those are over-represented in the sample as a whole.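 Negative percent growth values reflect cell death: -40 means 40% of the cells present at the start died, and -100 means all died.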 Values without a mark were called inactive. Activity calls are given as the source filed them. How the source made its calls: active means growth percent below 10; inactive means the rest.
# Experiments:
# Assay in all cases: NCI-60 one-dose screen, 48 h (100 = growth as untreated, 0 = no growth, -100 = all killed)
# Conditions in all cases: 10 µM
# HCT-15 colon = system: HCT-15 colon
# HT29 colon = system: HT29 colon
# SNB-75 CNS = system: SNB-75 CNS
# SNB-19 CNS = system: SNB-19 CNS
# U251 CNS = system: U251 CNS
# PC-3 prostate = system: PC-3 prostate
# SK-MEL-5 melanoma = system: SK-MEL-5 melanoma
# UACC-62 melanoma = system: UACC-62 melanoma
# LOX IMVI melanoma = system: LOX IMVI melanoma
# SK-MEL-28 melanoma = system: SK-MEL-28 melanoma
# SK-MEL-2 melanoma = system: SK-MEL-2 melanoma
# SN12C renal = system: SN12C renal
# TK-10 renal = system: TK-10 renal
# ACHN renal = system: ACHN renal
# CAKI-1 renal = system: CAKI-1 renal
# A498 renal = system: A498 renal
# CCRF-CEM leukemia = system: CCRF-CEM leukemia
# MOLT-4 leukemia = system: MOLT-4 leukemia
# UO-31 renal = system: UO-31 renal
# EKVX NSCLC = system: EKVX NSCLC
Structure (SMILES),growth (HCT-15 colon),growth (HT29 colon),growth (SNB-75 CNS),growth (SNB-19 CNS),growth (U251 CNS),growth (PC-3 prostate),growth (SK-MEL-5 melanoma),growth (UACC-62 melanoma),growth (LOX IMVI melanoma),growth (SK-MEL-28 melanoma),growth (SK-MEL-2 melanoma),growth (SN12C renal),growth (TK-10 renal),growth (ACHN renal),growth (CAKI-1 renal),growth (A498 renal),growth (CCRF-CEM leukemia),growth (MOLT-4 leukemia),growth (UO-31 renal),growth (EKVX NSCLC)
CC(Oc1ccc(Cl)cc1)c1ccccc1 (configuration not stated),112%,106%,97.3%,99.7%,102%,93.4%,100%,97.6%,97.5%,106%,112%,98.1%,106%,125%,96.5%,119%,94.1%,87.3%,–,–
COc1cc2ccnc(C=O)c2cc1OC,27.9%,20.9%,76.7%,88.3%,91%,90.7%,60.6%,74%,–,79.5%,83.2%,77.8%,50.4%,51.2%,47.5%,111%,-3.23% (active),29.7%,13.8%,–
Cc1cc(C)c2nc(C)c(C)[n+]([O-])c2c1,97.6%,96.3%,84.1%,109%,90.6%,72.8%,104%,105%,–,106%,106%,–,99.3%,109%,96.9%,146%,66%,83.1%,88.3%,99.1%
O=C(O)c1cc(C(F)(F)F)cc(C(F)(F)F)c1,104%,100%,97.6%,118%,103%,97.7%,109%,108%,–,103%,97.1%,104%,135%,105%,99.6%,84.4%,102%,95%,77.8%,105%
COc1ccccc1S(=O)(=O)Nc1ccc2c(c1)CN(C)C(=O)N2,40.8%,22.8%,17.5%,54.1%,50%,35.3%,40.5%,29.3%,29.1%,48.9%,47.6%,53.2%,17.3%,34.7%,21.2%,-2.92% (active),48.9%,38.4%,–,–
C=CCN1C(=O)/C(=C\c2ccc3c(c2)CCC3)SC1=S,98.8%,97.4%,99.9%,94.2%,100%,107%,99.6%,99.2%,98.5%,113%,94.6%,102%,108%,97.1%,97.5%,98.9%,103%,85.9%,–,–
C[C@@H]1N=C(c2ccc(Br)cc2)Nc2nc3ccccn3c2C1=O,30.7%,17.5%,50.2%,82.6%,54%,63.2%,31.9%,49.2%,–,66.2%,47.4%,91.8%,110%,69.2%,44.1%,69.9%,79.4%,57.5%,62%,–
CCc1ccc(-c2nnc(COc3ccc(-c4nc5ccccc5[nH]4)cc3OC)o2)cc1,52.9%,61.7%,-27.1% (active),84.3%,23.3%,54.9%,80.2%,91%,24.5%,93.5%,96.7%,21.7%,16.7%,-13.9% (active),60.1%,88.8%,61.8%,71.8%,–,–
COc1cccc(C(=O)NNc2nc(N3CCN(C4CCCCC4)CC3)nc(N3CCN(C(c4ccccc4)c4ccccc4)CC3)n2)c1,25.4%,24%,63.6%,47.7%,32.6%,21%,-85.1% (active),39.6%,7.83% (active),64.3%,87.3%,51.8%,46.1%,70.2%,59.4%,49.2%,39.9%,15.5%,–,–
COc1ccc(-c2nc3sc(-c4ccccc4)c(-c4ccccc4)n3c2/C=C/c2ccc(F)cc2)cc1,91.4%,94.7%,72.3%,108%,99.3%,61.6%,99.6%,82.8%,87.1%,109%,89.3%,86.7%,115%,78.9%,67%,108%,–,74.8%,–,–
O=S(=O)(NCl)c1ccccc1,102%,106%,84.3%,104%,95.9%,99.1%,103%,106%,–,97.1%,109%,106%,96.2%,105%,94.7%,97.5%,92.5%,98.3%,83.1%,–
COc1cc(OC)cc(-c2ccc(-c3ccc(C(=N)N)cn3)o2)c1,6.84% (active),-38.5% (active),-35.7% (active),33.3%,-80.9% (active),31.4%,-95.7% (active),-89.7% (active),-89.5% (active),-95.4% (active),-76.8% (active),-50.5% (active),0.358% (active),1.34% (active),16.1%,44.1%,-25.6% (active),-41.9% (active),–,–
Cc1cc(/C=C2\SC(=Nc3ccccc3)N(C3CCCC3)C2=O)c(C)n1-c1ccc(Cl)cc1,-28.2% (active),-65.8% (active),-51.3% (active),-65.8% (active),-91.1% (active),-63.4% (active),-97.9% (active),-56.3% (active),–,-69.8% (active),-77.3% (active),-51.4% (active),-90.9% (active),-76.3% (active),-59.9% (active),-88.3% (active),-9.97% (active),-18% (active),-91.9% (active),–
Oc1ccc(Cn2cc3c(c2-c2ccccc2)CCc2cnoc2-3)cc1,100%,94%,91.9%,99.2%,88.9%,87.3%,89.9%,70.3%,–,101%,102%,91.7%,111%,90%,81.7%,104%,99.1%,80.5%,88.8%,80.2%
N#CCC1CCCC1,99.7%,105%,78.7%,98.8%,97.4%,87.9%,104%,99.4%,97.2%,97.6%,120%,94%,–,98.1%,89.9%,91%,92%,112%,97%,–
C/C(=N\NC(=O)c1sc(=S)n(C)c1N)c1cc2ccccc2o1,48%,36.6%,53%,89.9%,56.5%,45.5%,43.1%,71.3%,–,71.8%,74.4%,72.2%,56.6%,59.7%,50%,33.3%,51.2%,35.7%,–,64.8%
CC(=O)N(O)c1ccc(/C=C/c2ccccc2)cc1,62.7%,47%,16%,32.3%,14.1%,36.1%,73.7%,32.2%,–,75.4%,92.7%,26.5%,4.86% (active),-18.1% (active),0.955% (active),-78.8% (active),26.5%,41.8%,-30.8% (active),–
